About 79,000 compounds went through this panel and 15% of them were active in at least one assay; those are over-represented in the sample as a whole. Activity calls are given as the source filed them. Rule as the data show it: active = growth inhibition above about 70%; inactive = the rest.
Legend:
[1] = NCI Yeast Anticancer Drug Screen. Data for the rad50 strain (AID 155);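 also: 0% = growth of vehicle-only cultures of the same strain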; conditions: S. cerevisiae rad50 strain growth inhibition, hits give high values
Method in brief: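 Relative growth inhibition (compound vs vehicle) was measured in yeast with a defined repair-gene alteration.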

[2] = NCI Yeast Anticancer Drug Screen. Data for the mec2-1 strain (AID 157); conditions: S. cerevisiae mec2-1 strain, hits give high values
Method in brief: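 Growth inhibition is read against vehicle-treated controls after compound exposure of the mec2-1 yeast strain, which is defective in DNA damage repair or cell cycle control.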

[3] = NCI Yeast Anticancer Drug Screen. Data for the sgs1 mgt1 strain (AID 161);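 also: 0% = growth of cultures given vehicle only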; conditions: S. cerevisiae sgs1 mgt1 strain, hits give high values
Method in brief: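 Growth of a repair-deficient yeast mutant was monitored after compound treatment and expressed as inhibition relative to vehicle-treated cultures.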

[4] = NCI Yeast Anticancer Drug Screen. Data for the cln2 rad14 strain (AID 165);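 also: 0% = growth equal to vehicle treated cultures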; conditions: S. cerevisiae cln2 rad14 strain, hits give high values
Method in brief: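 Growth inhibition, relative to vehicle-treated controls, is the read-out. The test organism is a yeast strain with defined genetic alterations, cln2 rad14.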

[5] = NCI Yeast Anticancer Drug Screen. Data for the bub3 strain (AID 167); conditions: S. cerevisiae bub3 mutant strain, hits give high values
Method in brief: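 Screening used yeast with an engineered genetic alteration affecting cell cycle control. Compound-exposed cultures were compared with vehicle cultures, and reduced growth was taken as inhibition.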

[6] = NCI Yeast Anticancer Drug Screen. Data for the mlh1 rad18 strain (AID 175); conditions: S. cerevisiae mlh1 rad18 strain growth inhibition, hits give high values
Method in brief: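 Cells of a genetically altered yeast strain, deficient in DNA damage repair, were treated with compound. Their growth was then compared with that of vehicle-treated cultures to give inhibition.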

[7] = at 5.0 µM (retest, dose inferred, filed as 0.5)
[8] = at 50.0 µM (retest, dose inferred, filed as 5.0)

Measured: growth inhibition

CC1=C(C(=O)Nc2ccc(Cl)c(Cl)c2)C(c2ccco2)C(C(=O)Nc2ccc(Cl)c(Cl)c2)=C(C)N1
active: [1]; at 50.0 µM 88.7% | [2]; at 50.0 µM 87.7% | [3]; at 50.0 µM 89.3% | [4]; at 50.0 µM 88.2% | [5]; at 50.0 µM 89% | [6]; at 50.0 µM 87.6%
inactive: [1]; [7] 41% | [1]; [8] 41% | [2]; [7] 22% | [2]; [8] 22% | [3]; [7] -4% | [3]; [8] -4% | [4]; [7] 24% | [4]; [8] 24% | [5]; [7] 10% | [5]; [8] 10% | [6]; [7] 36% | [6]; [8] 36%

O=C1C(Cl)=C(Cl)C(=O)c2cc(Cl)c(Cl)cc21
inactive: [3]; [7] 65% | [6]; [7] 60%
active: [1]; [7] 82% | [1]; [8] 99% | [1]; at 50.0 µM 83.9% | [2]; [7] 89% | [2]; [8] 99% | [2]; at 50.0 µM 84% | [3]; [8] 99% | [3]; at 50.0 µM 97.1% | [4]; [7] 86% | [4]; [8] 97% | [4]; at 50.0 µM 88.2% | [5]; [7] 98% | [5]; [8] 98% | [5]; at 50.0 µM 93.5% | [6]; [8] 97% | [6]; at 50.0 µM 87.8%

CS(=O)(=O)c1nnnn1-c1ccccc1
inactive: [1]; [7] -21% | [2]; [7] -24% | [3]; [7] -18% | [4]; [7] -49% | [5]; [7] -34% | [6]; [7] -62%
active: [1]; [8] 93% | [1]; at 50.0 µM 99.2% | [2]; [8] 97% | [2]; at 50.0 µM 99.5% | [3]; [8] 96% | [3]; at 50.0 µM 99% | [4]; [8] 94% | [4]; at 50.0 µM 97.3% | [5]; [8] 95% | [5]; at 50.0 µM 99.4% | [6]; [8] 96% | [6]; at 50.0 µM 99.5%

O=c1[nH]c2c([N+](=O)[O-])cc(Cl)cc2nc1/C=C(\O)c1ccc(Cl)cc1
active: [1]; [8] 91% | [1]; at 50.0 µM 96.8% | [2]; [8] 87% | [2]; at 50.0 µM 95.3% | [3]; [8] 78% | [3]; at 50.0 µM 95.3% | [4]; [8] 83% | [5]; [8] 87% | [5]; at 50.0 µM 89.8% | [6]; [8] 95% | [6]; at 50.0 µM 97.2%
inactive: [1]; [7] -16% | [2]; [7] 20% | [3]; [7] -3% | [4]; [7] -27% | [4]; at 50.0 µM 65% | [5]; [7] 17% | [6]; [7] 13%

CCCCCNC(=O)C1C(=O)N(CCCCC)C(=O)/C1=N\N (configuration not stated)
inactive: [1]; [7] -1% | [1]; [8] -1% | [1]; at 50.0 µM -5% | [2]; [7] -3% | [2]; [8] 2% | [2]; at 50.0 µM 29.8% | [3]; [7] 2% | [3]; [8] 3% | [3]; at 50.0 µM 1.7% | [4]; [7] 1% | [4]; [8] -3% | [5]; [7] 5% | [5]; [8] -3% | [5]; at 50.0 µM 30.8% | [6]; [7] -1% | [6]; [8] -4% | [6]; at 50.0 µM -13.5%
active: [4]; at 50.0 µM 79.7%

O=[N+]([O-])c1ccc(N2CCCC(n3cccc3)C2)c([N+](=O)[O-])c1 (configuration not stated)
inactive: [1]; [7] 7% | [1]; [8] 38% | [1]; at 50.0 µM 47.6% | [2]; [7] -2% | [2]; [8] 5% | [2]; at 50.0 µM 46.2% | [3]; [7] 4% | [3]; [8] 27% | [3]; at 50.0 µM 61.3% | [4]; [7] 12% | [4]; [8] 49% | [4]; at 50.0 µM 50.2% | [5]; [7] -9% | [5]; [8] 50% | [5]; at 50.0 µM 67.6% | [6]; [7] 1% | [6]; [8] 55% | [6]; at 50.0 µM 48.5%

N=C(N)SCc1cc(Cl)cc(Cl)c1O
active: [6]; at 50.0 µM 80.2%
inactive: [1]; [7] 8% | [1]; [8] 20% | [1]; at 50.0 µM 55.2% | [2]; [7] 4% | [2]; [8] -6% | [2]; at 50.0 µM -1.85% | [3]; [7] 1% | [3]; [8] 1% | [3]; at 50.0 µM 16% | [4]; [7] -18% | [4]; [8] -72% | [4]; at 50.0 µM -2% | [5]; [7] -14% | [5]; [8] -19% | [5]; at 50.0 µM -9.35% | [6]; [7] -5% | [6]; [8] 42%

Nc1ncnc2c1c(-c1ccc(Cl)cc1)cn2-c1ccccc1
active: [3]; [8] 82% | [3]; at 50.0 µM 85.2% | [6]; [8] 76%
inactive: [1]; [7] 21% | [1]; [8] 62% | [1]; at 50.0 µM 51.2% | [2]; [7] 11% | [2]; [8] 52% | [2]; at 50.0 µM 30.1% | [3]; [7] 42% | [4]; [7] 2% | [4]; [8] 35% | [4]; at 50.0 µM 45% | [5]; [7] 13% | [5]; [8] 65% | [5]; at 50.0 µM 48.7% | [6]; [7] 13% | [6]; at 50.0 µM 26.7%

O=C(CCCl)Nc1ccc(CCC(=O)c2ccccc2NC(=O)CCCl)cc1
active: [3]; at 50.0 µM 81.8%
inactive: [1]; [7] -10% | [1]; [8] 23% | [1]; at 50.0 µM 69.2% | [2]; [7] -9% | [2]; [8] -4% | [2]; at 50.0 µM 64.4% | [3]; [7] -7% | [3]; [8] 59% | [4]; [7] -24% | [4]; [8] -22% | [4]; at 50.0 µM 27.9% | [5]; [7] -8% | [5]; [8] 19% | [5]; at 50.0 µM 10.8% | [6]; [7] -11% | [6]; [8] -6% | [6]; at 50.0 µM 54.3%
